Results from PubChem BioAssay (NCATS).
Where “and” joins values, the source holds several entries; their conditions need not be identical. Equal entries are not always repeated. Inconclusive results are not listed. Where a call stands in place of a potency, no number is given. A number with no mark means an inactive call. Calls of active or inactive are those of the source. The call rests on the fitted dose curve; in most records, active means well fitted cell-killing curve with a large enough effect; inconclusive means small, poorly fitted or top-dose-only effect; inactive means flat fitted curve, though single readings scatter.

experiment: qHTS of pediatric cancer cell lines to identify multiple opportunities for drug repurposing: Primary screen for Rh18 cells (AID 1347102); details: Rh18 rhabdomyosarcoma viability, CellTiter-Glo luminescence, 48 h; series mostly up to 46 µM; activity change, negative = cytotoxic: at the top concentration; further: nearly all actives have a fitted effect of over 65% in size
In short: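 Cells (500-1,000/well) rested 5 h, then received compounds for 48 h; metabolically active cells were measured by CellTiter-Glo luminescence. Final concentrations spanned up to 46 µM (MIPE, 11-point) or 0.59 nM-46 µM (NPC, 8-point) in primary screens, 11-point in follow-ups.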
Potency means the concentration at half of the fitted maximal effect.

SMILES	activity change, negative = cytotoxic	Potency
COC(=O)C1=C(C)NC(C)=C(C(=O)OC(C)C)C1c1cccc2nonc12 (configuration not stated)	-6.3%	–
CC1(C)NC(=O)N(c2ccc([N+](=O)[O-])c(C(F)(F)F)c2)C1=O	–	inactive
CC(C)(S)[C@@H](N)C(=O)O	6.98%	–
Cc1ncc([N+](=O)[O-])n1CC(C)O (configuration not stated)	–	inactive
COc1cc2c(cc1OC)C1CC(=O)C(CC(C)C)CN1CC2 (configuration not stated)	-3.52%	–
NS(=O)(=O)c1cc(C(=O)O)c(NCc2ccco2)cc1Cl	–	inactive
COc1ccccc1N1CCN(CCN(C(=O)C2CCCCC2)c2ccccn2)CC1	25.7%	–
Cc1cc(=O)oc2cc(O)ccc12	–	inactive
CNC[C@@H](O)[C@@H](O)[C@H](O)[C@H](O)CO	14.4%	–
c1cnc2cc3c(cc2n1)C1CNCC3C1	22%	–
CCOC(=O)c1c(C)n(C)c2ccc(O)cc12	–	inactive
CCOc1cc(CC(=O)N[C@@H](CC(C)C)c2ccccc2N2CCCCC2)ccc1C(=O)O	17.3%	–
CC1Cc2ccccc2N1NC(=O)c1ccc(Cl)c(S(N)(=O)=O)c1 (configuration not stated)	–	inactive
O=C(OC1C[C@H]2CC[C@@H](C1)[N+]21CCCC1)C(O)(c1ccccc1)c1ccccc1 (some centres not stated)	13.9%	–
CCCCC(CC)COC(=O)C(C#N)=C(c1ccccc1)c1ccccc1 (configuration not stated)	1.27%	–
NNc1nncc2ccccc12	–	inactive
Oc1ccc(OCc2ccccc2)cc1	–	inactive
COc1ccc2cc([C@H](C)C(=O)O)ccc2c1	–	inactive
Nc1ncn([C@H]2C[C@H](O)[C@@H](CO)O2)c(=O)n1	–	inactive

SMILES	activity change, negative = cytotoxic	Potency
COc1c2occc2cc2ccc(=O)oc12	–	inactive
C[Se]CCC(N)C(=O)O (configuration not stated)	-9.56% [at 92.7 µM]	–
CC1(C)C(=O)N(CCN2CCC(C(=O)c3ccc(F)cc3)CC2)c2ccccc21	20.1%	–
CCCCCCCCCCCCCCCCCCCCCCO	18.5%	–
Cc1nc2n(c(=O)c1CCN1CCC(c3noc4cc(F)ccc34)CC1)CCCC2	–	inactive
N=C(N)c1ccc2cc(OC(=O)c3ccc(N=C(N)N)cc3)ccc2c1	–	inactive
CCN(CCO)CCCC(C)Nc1ccnc2cc(Cl)ccc12 (configuration not stated)	–	inactive
CCN(CC)C(=S)SSC(=S)N(CC)CC	–	33.2 nM (active) and 70 nM (active) and 376 nM (active)
NC(=O)Cc1cccc(C(=O)c2ccccc2)c1N	–	inactive
Cc1ccc(NC(=O)c2ccc(CN3CCN(C)CC3)cc2)cc1Nc1nccc(-c2cccnc2)n1	-15.8%	–
O=C(O)c1cn(-c2ccc(F)cc2)c2cc(N3CCNCC3)c(F)cc2c1=O	–	inactive
CN1C(C(=O)Nc2ccccn2)=C(O)c2sccc2S1(=O)=O	–	inactive
Cc1cc2c(s1)Nc1ccccc1N=C2N1CCN(C)CC1	–	inactive
COc1cc(OC)c(C(=O)CCCN2CCCC2)c(OC)c1	–	inactive
CC1=C(C(=O)O)N2C(=O)[C@@H](NC(=O)[C@H](N)C3=CCC=CC3)[C@H]2SC1	–	inactive
Nc1cc(C(Cl)=C(Cl)Cl)c(S(N)(=O)=O)cc1S(N)(=O)=O	–	inactive
Nc1ccc(S(N)(=O)=O)cc1	–	inactive
Clc1ccc2c(N3CCN(CCCN4CCN(c5ccnc6cc(Cl)ccc56)CC4)CC3)ccnc2c1	11.4% [at 16.1 µM]	–
